Among all 44,000 compounds or so, about 30 (0.07%) were called active. Inconclusive results (about 1%) are left out. No stated cut-off is given here; in the data, active means inhibition above about 54% (passing the limit was not always enough); inconclusive means no clear call, values can overlap the other calls. The list comes from a sample in which actives are over-represented; it also holds similar structures and randomly drawn compounds.
The molecules below were run against Histone-lysine N-methyltransferase NSD2 (Homo sapiens) (UniProt O96028) (assay: inhibitors of human NSD2, primary screen, biochemical, plate reader, single point (AID 624260;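 further: inhibitors reduce the monomethyl H3K36 fluorescence signal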)). Conditions: NSD2-SET H3K36me1 DELFIA fluorescence, at 12.5 µM, hits give high values.
Histone-lysine N-methyltransferase NSD2 (Homo sapiens), sequence (O96028 whole entry, looked up): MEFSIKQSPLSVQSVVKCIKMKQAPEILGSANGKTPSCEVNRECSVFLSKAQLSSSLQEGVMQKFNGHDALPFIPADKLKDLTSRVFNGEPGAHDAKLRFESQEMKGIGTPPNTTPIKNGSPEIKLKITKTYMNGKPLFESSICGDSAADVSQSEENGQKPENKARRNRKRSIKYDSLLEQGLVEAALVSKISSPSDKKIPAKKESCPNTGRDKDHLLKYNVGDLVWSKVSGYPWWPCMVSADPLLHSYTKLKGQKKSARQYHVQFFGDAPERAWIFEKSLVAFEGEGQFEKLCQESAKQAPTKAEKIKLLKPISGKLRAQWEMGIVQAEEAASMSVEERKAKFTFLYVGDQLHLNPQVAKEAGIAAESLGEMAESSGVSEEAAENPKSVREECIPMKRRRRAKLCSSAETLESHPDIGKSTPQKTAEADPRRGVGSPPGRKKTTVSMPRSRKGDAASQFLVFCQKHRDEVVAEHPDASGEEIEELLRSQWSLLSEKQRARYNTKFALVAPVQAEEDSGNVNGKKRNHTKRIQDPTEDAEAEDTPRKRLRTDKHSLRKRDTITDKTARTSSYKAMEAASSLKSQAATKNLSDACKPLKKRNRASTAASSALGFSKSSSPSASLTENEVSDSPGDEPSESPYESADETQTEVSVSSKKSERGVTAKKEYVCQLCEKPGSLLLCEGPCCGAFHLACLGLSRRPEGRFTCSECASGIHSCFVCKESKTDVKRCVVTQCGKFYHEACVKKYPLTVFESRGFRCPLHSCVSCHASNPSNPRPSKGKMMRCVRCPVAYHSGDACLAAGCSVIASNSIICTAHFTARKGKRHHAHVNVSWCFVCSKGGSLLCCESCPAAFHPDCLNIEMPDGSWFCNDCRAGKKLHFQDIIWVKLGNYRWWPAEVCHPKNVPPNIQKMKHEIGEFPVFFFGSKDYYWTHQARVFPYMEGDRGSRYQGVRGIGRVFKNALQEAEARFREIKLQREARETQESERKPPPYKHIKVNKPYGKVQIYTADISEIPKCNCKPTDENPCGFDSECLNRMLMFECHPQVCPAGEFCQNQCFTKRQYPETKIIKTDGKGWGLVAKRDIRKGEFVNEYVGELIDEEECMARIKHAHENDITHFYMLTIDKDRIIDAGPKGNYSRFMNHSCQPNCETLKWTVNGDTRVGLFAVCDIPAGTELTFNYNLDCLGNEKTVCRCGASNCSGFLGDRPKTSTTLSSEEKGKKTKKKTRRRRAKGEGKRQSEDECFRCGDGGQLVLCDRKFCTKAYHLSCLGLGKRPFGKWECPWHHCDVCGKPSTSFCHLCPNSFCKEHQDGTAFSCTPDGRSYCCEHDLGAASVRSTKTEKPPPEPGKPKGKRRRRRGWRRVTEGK

inhibition, inactive:
C[C@@H]1CN([C@@H](C)CO)C(=O)Cc2cc(NC(=O)CCCCCC(=O)Nc3ccccc3N)ccc2O[C@H]1CN(C)Cc1ccc(Cl)c(Cl)c1 -4.04%
C[C@H]1CN([C@@H](C)CO)C(=O)c2cc(-c3ccncc3)cnc2O[C@H]1CN(C)C(=O)c1cccc(F)c1 -1.28%
COc1ccc(NC(=O)Nc2ccc3c(c2)C(=O)N([C@@H](C)CO)C[C@@H](C)[C@H](CN(C)C(=O)CCC(F)(F)F)OCCCC[C@@H](C)O3)cc1 -1.97%
CCCC#Cc1ccc2c(c1)O[C@H](CN(C)C(=O)c1ccncc1)[C@H](C)CN([C@H](C)CO)S2(=O)=O 5.45%
C/C=C/c1cnc2c(c1)C(=O)N([C@@H](C)CO)C[C@@H](C)[C@H](CN(C)C(=O)c1cnccn1)O2 0.45%
CCC(=O)N(C)C[C@@H]1Oc2cc(-c3ccccc3OC)ccc2S(=O)(=O)N([C@H](C)CO)C[C@H]1C -2.36%
CCC(=O)N(C)C[C@@H]1Oc2cc(C#CCOC)ccc2S(=O)(=O)N([C@@H](C)CO)C[C@@H]1C 4.65%
C[C@@H]1CCCCO[C@H](CN(C)C(=O)CCC(F)(F)F)[C@H](C)CN([C@H](C)CO)C(=O)c2cc(NC(=O)NC3CCCCC3)ccc2O1 -3.86%
C/C=C/c1ccc2c(c1)O[C@H](CN(C)C(=O)CN(C)C)[C@H](C)CN([C@@H](C)CO)S2(=O)=O 1.3%
CC(=O)N(C)C[C@H]1Oc2cc(C#Cc3ccccc3F)ccc2S(=O)(=O)N([C@@H](C)CO)C[C@H]1C -2.4%
CCCN(C)C[C@H]1Oc2cc(C#CCC(C)C)ccc2S(=O)(=O)N([C@H](C)CO)C[C@H]1C 0.338%
C[C@@H]1CN([C@H](C)CO)S(=O)(=O)c2ccc(-c3ccncc3)cc2O[C@H]1CN(C)S(=O)(=O)c1ccccc1F -2.69%
COC(=O)C[C@H]1C=C[C@H](NC(=O)Nc2ccc(C(F)(F)F)cc2)[C@@H](CO)O1 -4.85%
CN(C)C(=O)C[C@H]1C[C@H]2c3cc(NC(=O)Nc4ccccc4F)ccc3O[C@H]2[C@@H](CO)O1 2.09%
COc1ccc(NC(=O)Nc2ccc3c(c2)[C@@H]2C[C@H](CC(=O)N4CCCCC4)O[C@H](CO)[C@@H]2O3)cc1 4.87%
C[C@H](CO)N1C[C@H](C)[C@@H](CN(C)S(=O)(=O)c2cccs2)Oc2ccc(NC(=O)Nc3ccc(C(F)(F)F)cc3)cc2CC1=O -1.82%
C[C@@H]1CN([C@H](C)CO)S(=O)(=O)c2ccc(C#CC(C)(C)O)cc2O[C@@H]1CN(C)Cc1ccccc1 -5.05%
Cc1noc(C)c1S(=O)(=O)Nc1ccc2c(c1)CC(=O)N([C@@H](C)CO)C[C@@H](C)[C@H](CN(C)S(=O)(=O)c1cccs1)O2 -2.26%
COc1cccc(S(=O)(=O)N(C)C[C@H]2Oc3cc(C#CCN(C)C)ccc3S(=O)(=O)N([C@H](C)CO)C[C@H]2C)c1 1.49%
C/C=C/c1ccc2c(c1)O[C@@H](CN(C)C(=O)Cc1ccccc1)[C@H](C)CN([C@@H](C)CO)S2(=O)=O 5.94%
C[C@@H]1CN([C@@H](C)CO)C(=O)Cc2cc(NS(=O)(=O)c3ccc(Cl)cc3)ccc2O[C@H]1CN(C)C(=O)Nc1cccc2ccccc12 -4.23%
O=C(C[C@H]1C[C@H]2c3cc(NC(=O)CC4CC4)ccc3O[C@H]2[C@H](CO)O1)NCc1ccccn1 -2.07%
COc1cccc(S(=O)(=O)N[C@H]2CC[C@H](CC(=O)NC3CCC3)O[C@H]2CO)c1 8.91%
C[C@@H]1CN([C@@H](C)CO)S(=O)(=O)c2ccc(Br)cc2O[C@@H]1CN(C)C(=O)CN(C)C 16.9%
Cc1noc(C)c1NC(=O)N(C)C[C@@H]1OCCCC[C@H](C)Oc2ccc(NC(=O)C3CCCCC3)cc2C(=O)N([C@H](C)CO)C[C@@H]1C 3.93%
C[C@@H]1CN([C@@H](C)CO)C(=O)c2cc(-c3ccncc3)cnc2O[C@@H]1CN(C)C(=O)C1CCCCC1 1.45%
C[C@@H]1CCCCO[C@H](CN(C)S(=O)(=O)c2ccc(Cl)cc2)[C@H](C)CN([C@H](C)CO)C(=O)c2cc(NC(=O)NC3CCCCC3)ccc2O1 5.74%
COc1ccc(S(=O)(=O)N(C)C[C@H]2OCCCC[C@H](C)Oc3ccc(NC(=O)Nc4ccc(F)cc4)cc3C(=O)N([C@@H](C)CO)C[C@H]2C)cc1 -1.05%
COc1ccc(NC(=O)N(C)C[C@@H]2OCc3ccccc3-c3c(n(C)c4ccccc34)C(=O)N([C@H](C)CO)C[C@H]2C)cc1 -10.2%
C/C=C/c1ccc2c(c1)O[C@H](CN(C)C(=O)Nc1ccccc1)[C@H](C)CN([C@@H](C)CO)S2(=O)=O -4.94%
C[C@H]1CN([C@@H](C)CO)C(=O)c2cc(-c3cccc(F)c3)cnc2O[C@@H]1CN(C)C(=O)c1ccccn1 3.24%
CCCC#Cc1cnc2c(c1)C(=O)N([C@H](C)CO)C[C@H](C)[C@@H](CN(C)S(=O)(=O)c1ccccc1)O2 8.48%
CC(/C=C/C(=O)NO)=C\c1ccccc1OCc1ccc(COc2ccc3ccncc3c2)cc1 -5.12%
CCCN(C)C[C@H]1Oc2cc(C#CCC3CCCC3)ccc2S(=O)(=O)N([C@@H](C)CO)C[C@@H]1C 1.41%
C[C@@H]1CN([C@@H](C)CO)C(=O)Cc2cc(NS(=O)(=O)c3ccc(Cl)cc3)ccc2O[C@H]1CN(C)Cc1ccc(C(F)(F)F)cc1 -12.4%
COc1ccc(CN(C)C[C@@H]2OCCCC[C@@H](C)Oc3ccc(NS(=O)(=O)c4ccc(F)cc4)cc3C(=O)N([C@@H](C)CO)C[C@H]2C)cc1 -2.7%
C/C=C/c1cnc2c(c1)C(=O)N([C@@H](C)CO)C[C@@H](C)[C@H](CN(C)Cc1ccccc1)O2 1.34%
CNC[C@@H]1OCCCC[C@H](C)Oc2ccc(NS(=O)(=O)c3ccc(F)cc3)cc2C(=O)N([C@@H](C)CO)C[C@@H]1C -5.42%
C[C@@H]1CN([C@@H](C)CO)S(=O)(=O)c2ccc(C#Cc3cccnc3)cc2O[C@@H]1CN(C)C(=O)CN(C)C 0.378%
CCC(=O)N(C)C[C@H]1Oc2cc(/C=C/c3ccccc3)ccc2S(=O)(=O)N([C@H](C)CO)C[C@@H]1C 2.05%
C[C@@H]1CN([C@@H](C)CO)C(=O)Cc2cc(NC(=O)C3CC3)ccc2O[C@H]1CN(C)C(=O)NC1CCCCC1 4.29%
COCC#Cc1cnc2c(c1)C(=O)N([C@H](C)CO)C[C@H](C)[C@H](CN(C)C(=O)Cc1cccnc1)O2 -0.822%
C[C@H](CO)N1C[C@H](C)[C@@H](CN(C)Cc2ccc(Cl)c(Cl)c2)Oc2ccc(NC(=O)Cn3cnnn3)cc2CC1=O -4.84%
CNC[C@H]1Oc2cc(C#CCOC)ccc2S(=O)(=O)N([C@@H](C)CO)C[C@H]1C -0.881%
CCCNC(=O)C[C@H]1C[C@@H]2c3cc(NC(=O)C4CCOCC4)ccc3O[C@@H]2[C@@H](CO)O1 11%
COc1ccc(S(=O)(=O)Nc2ccc3c(c2)C(=O)N([C@@H](C)CO)C[C@H](C)[C@H](CN(C)Cc2ccc4c(c2)OCO4)OCCCC[C@H](C)O3)cc1 2.05%
C[C@H](CO)N1C[C@H](C)[C@H](CN(C)Cc2ccccc2)OCCCC[C@H](C)Oc2ccc(NC(=O)c3ccccc3)cc2C1=O 8.82%
CN1CCN(C(=O)C[C@H]2C[C@H]3c4cc(NC(=O)C5CCC5)ccc4O[C@H]3[C@H](CO)O2)CC1 5.87%
C/C=C/c1ccc2c(c1)O[C@@H](CN(C)C(=O)C1CCOCC1)[C@H](C)CN([C@H](C)CO)S2(=O)=O 12.8%
CCCNC(=O)C[C@H]1C[C@@H]2c3cc(NC(=O)c4ccc5c(c4)OCO5)ccc3O[C@@H]2[C@@H](CO)O1 7.66%
C[C@H](CO)N1C[C@H](C)[C@H](CN(C)C(=O)Cc2ccccn2)Oc2ncc(-c3cncnc3)cc2C1=O -7.65%
C[C@@H](O)C#Cc1ccc2c(c1)O[C@@H](CN(C)Cc1cccnc1)[C@@H](C)CN([C@@H](C)CO)S2(=O)=O 3.08%
C[C@@H]1CN([C@H](C)CO)C(=O)c2cc(NS(=O)(=O)c3ccccc3)ccc2O[C@@H](C)CCCCO[C@H]1CN(C)S(=O)(=O)c1ccc(Cl)cc1 -1.56%
C[C@H](CO)N1C[C@H](C)[C@H](CN(C)C(=O)Nc2ccc3c(c2)OCO3)Oc2cc(C#Cc3ccncc3)ccc2S1(=O)=O 2.61%
C[C@H]1CN([C@@H](C)CO)S(=O)(=O)c2ccc(C3=CCCC3)cc2O[C@H]1CN(C)C(=O)Cc1ccncc1 -1.21%
C[C@H]1CN([C@@H](C)CO)C(=O)Cc2cc(NC(=O)Nc3cccc4ccccc34)ccc2O[C@@H]1CN(C)C 1.05%
COc1ccc(NC(=O)N(C)C[C@H]2Oc3cc(C#CCN(C)C)ccc3S(=O)(=O)N([C@@H](C)CO)C[C@@H]2C)cc1 5.29%
C[C@@H]1CN([C@H](C)CO)S(=O)(=O)c2ccc(/C=C/c3ccccc3)cc2O[C@@H]1CN(C)C(=O)Nc1ccc(F)cc1 -10.2%
COc1ccc(-c2cnc3c(c2)C(=O)N([C@@H](C)CO)C[C@H](C)[C@H](CN(C)C(=O)Cc2cccnc2)O3)cc1 -0.562%
